Test results taken from publication PMC4552634, “A New Set of Chemical Starting Points with Plasmodium falciparum Transmission-Blocking Potential for Antimalarial Drug Discovery” (PLoS ONE, 2015).
Hit rate of the full screen: of about 13,000 compounds, about 3,200 (25%) showed an effect of 50% or more. The list shows a part of the results.

What follows are compounds tested on P. falciparum stage V gametocytes. Conditions: 48 h, 5 µM; inhibitor.
Design: BacTiter-Glo ATP luminescence viability of purified stage V gametocytes in 384-well plates, per cent inhibition versus DMSO

Structure (SMILES)	% Inhibition [%]
Cc1ccnc2nc(C(=O)Nc3cc(Cl)ccc3N3CCOCC3)nn12 [TCMDC-124435]	7.323
COc1cccc(O)c1CN1CCC2(CCCN(Cc3ccc(F)cc3)C2)C1 (stereo not drawn) [TCMDC-124635]	-20.8
COc1ccc2nccc([C@@H](O)CN3CCC(NC(=O)c4cccc(-c5cc(C)no5)c4)CC3)c2c1 [TCMDC-141133]	-80.32
CCn1c(-c2nonc2N)nc2c(-c3cccc(NC(=O)Nc4ccc(C#N)cc4)c3)ncc(OCCCN)c21 [TCMDC-136194]	88.46
CCCc1ccccc1Nc1nc(C)cc(N(CC)CCCN2CCCCC2)n1 [TCMDC-132434]	49.3
Cc1cc(N[C@@H](CC(C)C)C(=O)Nc2ccccc2)nc(Nc2ccccc2)n1 [TCMDC-134743]	-20.12
O=C(NCCCN1CCC(Cc2ccccc2)CC1)c1cc2c(Cl)nc3ccccc3c2s1 [TCMDC-125440]	-22.49
CC(C)C[C@@H](/C=N/NC(N)=O)NC(=O)[C@H](CC(C)C)NC(=O)[C@H](CC(C)C)NC(=O)OCc1ccccc1 [TCMDC-139049]	-49.58
O=C(O)C(F)(F)F.OCC1CCN(Cc2ccc(-c3ccc(-c4nc5cc(C(F)(F)F)ccc5[nH]4)s3)cc2)CC1 [TCMDC-133120]	54.7
CCn1c(O)c(N=NC(=S)N2CCCC2)c2ccccc21 [TCMDC-138077]	9.29
CCN1CCN(CCCNc2c3ccccc3nc3ccccc23)CC1 [TCMDC-137546]	84.24
COCCNCc1cccc(-c2cc3nccc(Nc4ccc(Oc5ccccc5)cc4)c3cc2Cl)c1 [TCMDC-138461]	14.84
C=C[C@H]1CN(CCCCCCC)CC[C@H]1CC(O)Cc1ccnc2cc(O)c(OC)cc12 (stereo partly drawn) [TCMDC-139963]	16.88
COc1cc(Cc2cnc(N)nc2N)cc(OC)c1OCCCCCN1C(=O)c2ccccc2C1=O [TCMDC-138036]	16.13
CN(c1cc(NC(=O)c2cccs2)ccn1)C1CCN(Cc2cccc(C#N)c2)CC1 [TCMDC-134970]	39.85
COc1ccccc1COc1c(C)nc(N)nc1N [TCMDC-131356]	-14.22
CN(C)CC1c2[nH]c3ccccc3c2CCN1C(=O)Nc1ccc(Cl)c(Cl)c1 (stereo not drawn) [TCMDC-139004]	3.866
Cc1cc(N2CCN(CC3CCN(C)CC3)CC2)nc(Nc2ccc(Br)cc2)n1 [TCMDC-137016]	54.5
CCCCNC[C@@H](O)[C@H](Cc1ccccc1)NC(=O)c1cc(NCC)cc(N2CCCCS2(=O)=O)c1 [TCMDC-135177]	4.465
S=c1nc(-c2ccccc2)n2ccsc2n1 [TCMDC-123905]	9.815
CC(C)(C)OC(=O)NCc1ccc(Nc2nnc(-c3ccc(OCC(=O)NC[C@@H]4CC[C@H]5C[C@@H]4C5(C)C)c([N+](=O)[O-])c3)o2)cc1 [TCMDC-135039]	110.7
CCC[C@@H]([C@@H](CC1CCCCC1)C(=O)N[C@H](C(=O)Nc1nccs1)[C@H](C)O)N(O)C=O [TCMDC-138142]	-26.13
CC(C)CN1C(=O)C(c2ccc(F)c(F)c2)=C(O)C1c1ccccc1 (stereo not drawn) [TCMDC-141919]	11.18
COc1ccc2c(NN=Cc3cccnc3)cc(C)nc2c1 [TCMDC-142037]	80.26

Structure (SMILES)	% Inhibition [%]
Nc1nc(N)c2c(ccc3c2ccn3Cc2ccc(OCc3ccccc3)cc2)n1 [TCMDC-137336]	29.32
CCCCCCN1CCC(NCc2ccc(C)cc2)CC1 [TCMDC-141667]	-37.31
Nc1ncc(-c2cccc(F)c2)cc1-c1nc2ccc(F)cc2[nH]1 [TCMDC-133132]	-10.73
Cc1cc(NCCCCCCNc2cc(C)nc3c(C)cccc23)c2cccc(C)c2n1 [TCMDC-125702]	114
O=C(NCCN1CCN(S(=O)(=O)c2ccc(OC3CCNCC3)c(Br)c2)CC1)c1ccc(Cl)c(Cl)c1 [TCMDC-141153]	84.33
COC(=O)c1c(C#N)c(OC)cc(O)c1CSC[C@H](Nc1nc(-c2ccc([N+](=O)[O-])cc2)cs1)C(=O)NCCN1CCCCC1 [TCMDC-138651]	-15.18
O=C(NCc1ccccc1[S+]([O-])c1ccccc1CO)C(F)(F)F (stereo not drawn) [TCMDC-137886]	0.169
CN(C)CCNCc1ccc(-c2ccc(-c3nc4ccc(F)cc4[nH]3)cc2)cc1 [TCMDC-132681]	40.34
CC1CCCC(Nc2noc(-c3sccc3Br)n2)C1 (stereo not drawn) [TCMDC-134184]	-4.566
O=C(/C=C/c1ccc(Cl)c(Cl)c1)NCCC(CN1CCC(c2c[nH]c3ccccc23)CC1)c1ccccc1 (stereo not drawn) [TCMDC-139621]	20.48
COc1ccc2nccc([C@@H](O)CN3CCC(NCCOc4ccc(F)cc4F)CC3)c2c1 [TCMDC-140645]	94.72
NC1=NC(Cc2ccccc2)N(c2ccc(Cl)cc2)C(N)=N1 (stereo not drawn) [TCMDC-131291]	0.2754
CCCCCCN1CCC(CNCc2cccc(Cl)c2)CC1 [TCMDC-141678]	45.32
CN(C)c1cc(NC(=O)Nc2ccccc2)c2ccccc2n1 [TCMDC-123521]	30.25
C=CCNc1cc(-c2ccccn2)nc(-c2ccccn2)n1 [TCMDC-123787]	23.88
c1ccc(CCNc2ncnc3c2[nH]c2ccccc23)cc1 [TCMDC-124578]	-4.873
COc1cccc(-c2cc(C(=O)Nc3cc(Oc4ccc(O)cc4)cc([N+](=O)[O-])c3)on2)c1 [TCMDC-125290]	-10.41
CC(=O)Nc1ccc(C(=O)Nc2cccc(-c3ccc(-c4nc5ccc(C(F)(F)F)cc5[nH]4)cc3)c2)cn1 [TCMDC-136832]	60.22
O=C(CC1CCCC1)N(CC1CCN(Cc2ccc(C(F)(F)F)cc2)CC1)c1ccc(N2CCOCC2)c(F)c1 [TCMDC-135855]	9.841
Cc1ccccc1N1CCN(c2ccc(C(=O)NC(C)C)cn2)CC1 [TCMDC-134577]	-17.52
O=C(c1cc(C(=O)Nc2ccc(F)cc2)c(=O)n(-c2ccc(F)cc2)c1)c1cc(Cl)ccc1O [TCMDC-123626]	8.881
CC(=O)Oc1c(Cl)c(C)nc(C)c1-c1ccc(Oc2ccc(OC(F)(F)F)cc2)cc1 [TCMDC-137385]	74.48
O=C(Nc1ccc(-c2nc3ccccc3[nH]2)cc1)c1ccc(-c2cccc([N+](=O)[O-])c2)o1 [TCMDC-125805]	-5.454
Cc1ccc(CCC(C)NCC(O)c2cccc(Cl)c2)cc1 (stereo not drawn) [TCMDC-131436]	13.72
